A number with no mark means an inactive call. Records with an inconclusive call do not appear. A call without a number means that no potency is given here. The source made the active and inactive calls. The call rests on the fitted dose curve; in most records, active means well fitted curve in the direction sought with a large enough effect; inconclusive means small, poorly fitted or top-dose-only effect, or another doubt; inactive means no such curve, though single readings can be large; an effect the other way counts as inactive or inconclusive.
What was measured:
[1] = target: Glutathione peroxidase 1 (Homo sapiens) (UniProt P07203); test: Primary qHTS Assay for Inhibitors of Recombinant Selenoprotein Glutathione Peroxidase 1 (GPX1) (AID 1845191); further: nearly all actives have a fitted effect of over 65% in size
Chain of Glutathione peroxidase 1 (Homo sapiens) (P07203 whole entry, looked up): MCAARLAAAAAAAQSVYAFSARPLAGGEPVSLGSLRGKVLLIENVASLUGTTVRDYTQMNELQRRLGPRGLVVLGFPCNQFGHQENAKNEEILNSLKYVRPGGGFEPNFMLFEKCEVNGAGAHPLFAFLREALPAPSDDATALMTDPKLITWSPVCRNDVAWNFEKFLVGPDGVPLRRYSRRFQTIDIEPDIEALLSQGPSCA
How it was run: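 GR-coupled readout: NADPH consumption tracked by fluorescence, ex 340/em 450 nm, at t=0 and after 15 min at RT. Final mix 10 nM GPX1, 1 mM GSH, 0.5 mM CHP, 0.5 mM NADPH, 100 nM GR, 0.01% BSA, following 30 min enzyme–compound preincubation.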

[2] = target: Phospholipid hydroperoxide glutathione peroxidase GPX4 (Homo sapiens) (UniProt P36969); test: Primary qHTS Assay for Inhibitors of Recombinant Selenoprotein Glutathione Peroxidase 4 (GPX4) (AID 1845192); further: nearly all actives have a fitted effect of over 65% in size
Chain of Phospholipid hydroperoxide glutathione peroxidase GPX4 (Homo sapiens) (P36969 whole entry, looked up): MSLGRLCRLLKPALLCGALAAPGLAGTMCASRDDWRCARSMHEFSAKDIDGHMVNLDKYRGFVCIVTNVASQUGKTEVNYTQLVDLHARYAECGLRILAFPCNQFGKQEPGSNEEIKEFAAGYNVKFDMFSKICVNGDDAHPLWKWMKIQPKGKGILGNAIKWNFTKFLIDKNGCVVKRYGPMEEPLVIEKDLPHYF
How it was run: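 Steps: GPX4 plus compound, 30 min RT; add GR/GSH/NADPH master mix; start with cumene hydroperoxide; read 340/450 nm fluorescence at 0 and 15 min. Finals were 200 nM GPX4, 1 mM GSH, 0.5 mM CHP, 0.5 mM NADPH, 100 nM GR.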

[3] = Quantitative High-Throughput drug screen in 47 multiple myeloma cell lines against the NCATS MIPE library collection: Delta47_JCRB cell viability assay (AID 1918925; further: nearly all actives have a fitted effect of over 45% in size; further: potency means the concentration at half of the fitted maximal effect)
How it was run: (§1)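 qHTS of the MIPE 4.0 collection: 500 myeloma cells/well, 48 h drug exposure at 37C in 5% CO2, then CellTiter-Glo for 5 min at room temperature before luminescence reading.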

[4] = Quantitative High-Throughput drug screen in 47 multiple myeloma cell lines against the NCATS MIPE library collection: AMO1_DSMZ cell viability assay (AID 1918927; further: nearly all actives have a fitted effect of over 30% in size; further: potency means the concentration at half of the fitted maximal effect)
How it was run: as §1

[5] = Quantitative High-Throughput drug screen in 47 multiple myeloma cell lines against the NCATS MIPE library collection: ARP1_JJKsccF8 cell viability assay (AID 1918928; further: nearly all actives have a fitted effect of over 40% in size; further: potency means the concentration at half of the fitted maximal effect)
How it was run: (§2)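 CellTiter-Glo luminescence after 48 h exposure gives viability, scaled between DMSO-only (100%) and media-only (0%) controls. Library compounds are pinned onto 500 myeloma cells per well, incubated at 37C with 5% CO2.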

[6] = Quantitative High-Throughput drug screen in 47 multiple myeloma cell lines against the NCATS MIPE library collection: ARD_JJKsccE7 cell viability assay (AID 1918929; further: potency means the concentration at half of the fitted maximal effect)
How it was run: as §1

[7] = Quantitative High-Throughput drug screen in 47 multiple myeloma cell lines against the NCATS MIPE library collection: Karpas620_DSMZ cell viability assay (AID 1918959); further: nearly all actives have a fitted effect of over 30% in size; further: potency means the concentration at half of the fitted maximal effect
How it was run: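 Steps: seed 500 cells per well; pin-transfer MIPE 4.0 library; incubate 48 h at 37C, 5% CO2, humidified; add CellTiter-Glo, 5 min room temperature; read luminescence.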

[8] = Quantitative High-Throughput drug screen in 47 multiple myeloma cell lines against the NCATS MIPE library collection: KMM1_JCRB cell viability assay (AID 1918960); further: nearly all actives have a fitted effect of over 30% in size; further: potency means the concentration at half of the fitted maximal effect
How it was run: as §2

[9] = Quantitative High-Throughput drug screen in 47 multiple myeloma cell lines against the NCATS MIPE library collection: Karpas417_ECACC cell viability assay (AID 1918961); settings: Karpas417 myeloma viability, CellTiter-Glo ATP luminescence, 48 h; viability (% of DMSO): at 45.8 µM (top of the series); further: potency means the concentration at half of the fitted maximal effect
How it was run: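 CellTiter-Glo luminescence (ATP) after 48 h compound exposure, 37C/5% CO2; 500 cells/well; MIPE 4.0 approved/investigational drugs pinned in; DMSO = 100%, media only = 0% viability.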

[10] = target: Luciferin 4-monooxygenase (Photinus pyralis) (UniProt P08659); test: Primary firefly luciferase (FLuc) qHTS assay for identification of artifact compounds. (AID 1845220); settings: outcome: dose series up to 54.1 µM; further: nearly all actives have a fitted effect of over 60% in size
How it was run: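 Titrated compounds were incubated 15 min at RT, protected from light, with luciferin and ATP at 10 uM; reaction started with 10 nM FLuc, luminescence imaged at 5 min, and concentration-response fitted by Hill equation.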

[11] = Primary fluorescence-based thiol-reactive (MSTI) qHTS assay for identification of artifact compounds. (AID 1845221); further: nearly all actives have a fitted effect of over 65% in size; further: potency means the concentration at half of the fitted maximal effect
How it was run: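 A multi-concentration qHTS design tested compounds against 4 uM MSTI, pH 7.4 phosphate-buffered saline. Plates were protected from light for 1 h at room temperature before imaging fluorescence.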

[12] = system: Nanoluciferase (engineered Oplophorus gracilirostris luciferase); test: Primary Nanoluciferase (NLuc) qHTS assay for identification of artifact compounds. (AID 1845222);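 further: NLuc secreted into diluted conditioned medium of S16 cells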
How it was run: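 qHTS format, against NLuc in S16 cell-conditioned medium. Nano-Glo substrate 1:100 was added after 15 min at room temperature. Luminescence was taken after a further 5 min.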

[13] = Primary redox qHTS assay for identification of artifact compounds. (AID 1845223)
How it was run: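 Redox-cycling detection via DTT (250 uM final) oxidation coupled to Amplex Red (25 uM)/HRP (250 mU/mL) in HBSS. 15 min preincubation plus 30 min after DTT, room temperature. Ex/Em 525/598 nm; 4-parameter Hill fit against DMSO and 10 uM DA3003.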

[14] = Quantitative High-Throughput drug screen in 47 multiple myeloma cell lines against the NCATS MIPE library collection: EJM_DSMZ cell viability assay (AID 1918926; further: nearly all actives have a fitted effect of over 30% in size; further: potency means the concentration at half of the fitted maximal effect)
How it was run: as §1

## CCC(=O)O[C@]1(C(=O)SCF)[C@H](C)C[C@H]2[C@@H]3C[C@H](F)C4=CC(=O)C=C[C@]4(C)[C@@]3(F)[C@@H](O)C[C@@]21C
[1]
  Potency: inactive
[2]
  Potency: inactive
[3]
  Potency: inactive
[4]
  Potency: inactive
[5]
  Potency: inactive
[6]
  Potency: inactive
[7]
  Potency: inactive
[8]
  Potency: inactive
[9]
  Potency: inactive

## O=c1oc2c(O)c(O)cc3c(=O)oc4c(O)c(O)cc1c4c23
[1]
  Potency: inactive
[2]
  Potency: inactive
[3]
  Potency: inactive
[6]
  Potency: inactive
[7]
  Potency: inactive

## Oc1c(Cl)cc(Cl)c2cccnc12
[1]
  Potency: inactive
[2]
  Potency: inactive
[3]
  Potency: 23.5 µM (active)
[4]
  Potency: 10.5 µM (active)
[5]
  Potency: 26.4 µM (active)
[6]
  Potency: 18.7 µM (active)
[7]
  Potency: 3.72 µM (active)

## CN(C)CCc1c[nH]c2ccc(C[C@H]3COC(=O)N3)cc12
[1]
  Potency: inactive
[10]
  outcome: inactive
[11]
  Potency: inactive
[12]
  outcome: inactive
[13]
  Potency: inactive
[3]
  Potency: inactive
[14]
  Potency: inactive
[4]
  Potency: inactive
[5]
  Potency: inactive
[6]
  Potency: inactive
[7]
  Potency: inactive
[9]
  Potency: 3.72 µM (active)

## N[C@@H](Cc1ccc(O)c(O)c1)C(=O)O
[1]
  Potency: inactive
[2]
  Potency: inactive
[14]
  Potency: inactive
[6]
  Potency: inactive
[7]
  Potency: inactive
[8]
  Potency: inactive

## C[C@@H]1CN(c2c(F)c(N)c3c(=O)c(C(=O)O)cn(C4CC4)c3c2F)C[C@H](C)N1
[1]
  Potency: inactive
[2]
  Potency: inactive
[14]
  Potency: inactive
[4]
  Potency: inactive
[5]
  Potency: inactive
[7]
  Potency: inactive
[8]
  Potency: inactive

## OC(Cn1cncn1)(Cn1cncn1)c1ccc(F)cc1F
[1]
  Potency: inactive
[2]
  Potency: inactive
[14]
  Potency: inactive
[4]
  Potency: 0.0418 µM (active)
[5]
  Potency: inactive
[6]
  Potency: inactive
[7]
  Potency: inactive
[8]
  Potency: inactive

## O[C@@H](CNC[C@H](O)[C@H]1CCc2cc(F)ccc2O1)[C@@H]1CCc2cc(F)ccc2O1
[1]
  Potency: inactive
[2]
  Potency: inactive
[3]
  Potency: 18.7 µM (active)
[14]
  Potency: inactive
[4]
  Potency: 26.4 µM (active)
[5]
  Potency: 14.8 µM (active)
[7]
  Potency: 20.9 µM (active)
[8]
  Potency: 16.6 µM (active)

## CCOc1cc(N)c(Cl)cc1C(=O)NCC1CN(Cc2ccc(F)cc2)CCO1 (stereo unspecified)
[1]
  Potency: inactive
[2]
  Potency: inactive
[3]
  Potency: inactive
[14]
  Potency: inactive
[5]
  Potency: inactive
[7]
  Potency: inactive
[8]
  Potency: inactive

## CCOC(=O)[C@H](CCc1ccccc1)N[C@H]1CS[C@H](c2cccs2)CN(CC(=O)O)C1=O
[1]
  Potency: inactive
[2]
  Potency: inactive
[3]
  Potency: 2.96 µM (active)
[4]
  Potency: 1.32 µM (active)
[5]
  Potency: 11.8 µM (active)
[6]
  Potency: 1.66 µM (active)
[7]
  Potency: 4.69 µM (active)
[8]
  Potency: 1.05 µM (active)
[9]
  Potency: 0.264 µM (active)

## O=C(O)CCn1c2c(c3ccccc31)C[C@H](NS(=O)(=O)c1ccc(F)cc1)CC2
[1]
  Potency: inactive
[10]
  outcome: inactive
[11]
  Potency: 1.68 µM (active)
[12]
  outcome: inactive

## CCc1cc(C(N)=S)ccn1
[1]
  Potency: inactive
[2]
  Potency: inactive
[14]
  Potency: inactive
[4]
  Potency: inactive
[5]
  Potency: inactive
[6]
  Potency: inactive
[7]
  Potency: inactive
[8]
  Potency: inactive
[9]
  Potency: inactive

## S=P(N1CC1)(N1CC1)N1CC1
[1]
  Potency: inactive
[2]
  outcome: inactive [at 0.409 µM]
[5]
  Potency: inactive
[7]
  Potency: inactive

## CCOC(=O)[C@H](CCc1ccccc1)N[C@H]1CCc2ccccc2N(CC(=O)O)C1=O
[1]
  Potency: inactive
[2]
  Potency: inactive
[3]
  Potency: 20.9 µM (active)
[14]
  Potency: 23.5 µM (active)
[4]
  Potency: 7.43 µM (active)
[6]
  Potency: 18.7 µM (active)
[7]
  Potency: 14.8 µM (active)
[8]
  Potency: 18.7 µM (active)

## CC(C)(C)NC(=O)[C@H]1CC[C@H]2[C@@H]3CC[C@H]4NC(=O)C=C[C@]4(C)[C@H]3CC[C@]12C
[1]
  Potency: inactive
[2]
  Potency: inactive
[3]
  Potency: 0.526 µM (active)
[4]
  Potency: 18.7 µM (active)
[5]
  Potency: inactive
[6]
  Potency: 20.9 µM (active)

## N=C(N)c1ccc(OCCCCCOc2ccc(C(=N)N)cc2)cc1
[1]
  Potency: inactive
[2]
  Potency: inactive
[3]
  Potency: 5.26 µM (active)
[14]
  Potency: 14.8 µM (active)
[5]
  Potency: 16.6 µM (active)
[6]
  Potency: inactive
[8]
  Potency: 5.26 µM (active)

From PubChem BioAssay (NCATS)
